Hit rate of the full screen: of about 2,300 compounds, about 55 (2%) were called active.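 How the source made its calls: active means share of green or green-and-red cells above 9 and 9% in run 1 or 4 and 3% in run 2; inactive means the rest, inconclusive results apart.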 A selection follows.

The nature of this assay: inducers of myeloid progenitor differentiation, confirmation, cell-based, GFP/Mac1 flow cytometry, cherry pick 01 (AID 651706).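 On differentiation response: plate controls were double positive share in DMSO wells for no effect and share in positive control wells for full effect.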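 On double positive cells: share of live cells carrying both lysozyme GFP and MAC1 staining after four days.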 The settings on record: ER-HoxA9 myeloid progenitors, stronger effect = higher value; differentiation response: GFP/Mac1 double-positive flow; double positive cells: measured here: percent double positive cells.
In the case of `O=S(=O)(NCc1cccnc1)c1ccc(Cl)nc1`, the differentiation response was 1.35% (inactive) and the double positive cells was determined as 1.1%.
The corresponding values for `O=C(Nc1cccc2ncccc12)c1ccc(-c2ccc(Cl)cc2Cl)o1` are 4.55% (inactive) and 2.9%.
For the compound `CC(C)CNC(=O)COC(=O)/C=C/c1ccccc1[N+](=O)[O-]`, the differentiation response was 1.45% (inactive) and the double positive cells stood at 1.2%.
In the same order, the values of `O=C1c2ccccc2C(=O)N1Cc1cc(-c2ccccc2Cl)no1` are 2.85% (inactive) and 1.25%.
In the same order, the values of `Fc1cccc(Cl)c1CSc1ccc(-c2ccco2)nn1` are 1.2% (inactive) and 0.8%.
For `CCOc1ccc(NC(=O)CSc2nc3c(c(=O)n2-c2ccccc2OC)SCC3)cc1`, the differentiation response is 2.25% (inactive) and the double positive cells came to 1.4%.
The corresponding values for `CSc1nnc(-c2ccncc2)n1CCCN1CCCC1=O` are 1.75% (inactive) and 1.15%.
`Cc1ccc2nc(-c3ccccn3)cc(C(=O)Nc3ccc4c(c3)OCO4)c2c1`: the differentiation response is 1.4% (inactive) and the double positive cells worked out at 0.8%.
For `Cc1ccc(-c2nc(C#N)c(NCCCn3ccnc3)o2)cc1`, the differentiation response was 1.5% (inactive) and the double positive cells worked out at 1.1%.
On to `CN1OC(COC(=O)c2ccc(Cl)cc2)CC1c1ccccc1` (stereo not given), for which the differentiation response is 1.05% (inactive) and the double positive cells came out at 0.8%.
On to `CCN(CC)CC(=O)c1c[nH]c2ccc(OC)cc12`, for which the differentiation response is 1.4% (inactive) and the double positive cells came to 0.9%.
In the case of `Cc1ccc(-n2nc3cc(C)c(NC(=O)c4cccnc4)cc3n2)cc1`, the differentiation response is 5.4% (inactive) and the double positive cells was determined as 1.05%.
The corresponding values for `CC(C)c1nc2ccc(C(=O)O)cc2[nH]1` are 1.95% (inactive) and 1.8%.
For the compound `COC(=O)CN(c1cccc(C(C)=O)c1)S(C)(=O)=O`, the differentiation response was 2.05% (inactive) and the double positive cells came to 1.5%.
Consider `COc1ccc(N(CC(=O)NC2CCCCCCC2)S(=O)(=O)c2c(C)nn(C)c2C)cc1`, for which the differentiation response was 1.75% (inactive) and the double positive cells was found to be 0.95%.
With `Cc1cc(C)n(C(=O)c2ccc(C)c(S(=O)(=O)N3CCOCC3)c2)n1`, the differentiation response was 1.9% (inactive) and the double positive cells worked out at 1.8%.
With `CC1(C)CC(=O)C2=C(C1)Nc1cc(C(=O)c3ccccc3)ccc1NC2c1ccccn1` (stereo not given), the differentiation response is 1.95% (inactive) and the double positive cells came to 1.65%.
Turning to `Cc1ccc2c(c1)C1C[N+](C)(CC(=O)c3ccccc3)CCC1N2C(=O)c1ccccc1Cl` (stereo not given), the differentiation response was 4.1% (inactive) and the double positive cells was found to be 2.05%.
In the same order, the values of `CCc1noc(C)c1C(=O)Nc1nc(-c2ccccc2)cs1` are 1.4% (inactive) and 1%.
In the same order, the values of `Cc1cccc(-n2c(SCC(=O)Nc3cccc(S(=O)(=O)NC4=NCCCCC4)c3)nc3ccccc3c2=O)c1C` are 17.3% (inactive) and 0.7%.
Regarding `CN1CCC(CN)(N2CCN(c3ccccc3)CC2)CC1`, the differentiation response is 1.95% (inactive) and the double positive cells was 1.25%.
As to `CN(C(=O)CSc1nnc(C2CC2)n1C)C1CCCc2ccccc21` (stereo not given), the differentiation response is 2.6% (inactive) and the double positive cells stood at 2.05%.
As for `CC(CNc1ccc([N+](=O)[O-])cc1)NC(=O)c1ccccc1Br` (stereo not given), the differentiation response is 1.65% (inactive) and the double positive cells turned out to be 1%.
As for `O[C@H]1C[C@H](c2ccc(Cl)cc2)N(Cc2cccs2)C[C@@H]1n1cc(C2CC2)nn1`, the differentiation response is 18.4% (active) and the double positive cells was 13.1%.
Turning to `COc1cc(N=Cc2c(O)[nH]c3ccccc23)cc(OC)c1OC`, the differentiation response is 0% (inactive) and the double positive cells turned out to be 0%.
In the same order, the values of `COc1ccc(C2CC(c3cccc(OC)c3)=NN2c2ccc(S(N)(=O)=O)cc2)cc1` (stereo not given) are 2.25% (inactive) and 1.4%.
For the compound `CC#CC[N+](C)(C)CCCCCC`, the differentiation response was 5.9% (inactive) and the double positive cells amounted to 3.9%.
As for `C/C(=C\c1ccccc1)C1NC(=O)c2c(sc3c2CCCC3)N1` (stereo not given), the differentiation response was 1.1% (inactive) and the double positive cells came out at 0.75%.
For the compound `CC(C)OC(=O)CN1C(=O)C(=O)c2ccccc21`, the differentiation response was 2.4% (inactive) and the double positive cells worked out at 0.55%.
On to `O=S(=O)(c1ccc(Br)cc1)c1nc(-c2ccccc2)oc1NCc1cccnc1`, for which the differentiation response is 50.5% (inactive) and the double positive cells was 50.2%.
For the compound `CC(C)(C)OC(=O)CNC(=O)c1[nH]cnc1C(=O)N[C@@H](Cc1ccccc1)C(=O)OCc1ccccc1`, the differentiation response is 1.85% (inactive) and the double positive cells was found to be 1.95%.
`Nc1ccc2nc3c(=O)[nH]c(=S)[nH]c3nc2c1`: the differentiation response is 11.7% (inactive) and the double positive cells amounted to 1.75%.
The corresponding values for `COc1cc(/C=C2/SC(=S)N(Cc3ccccc3)C2=O)cc(OC)c1O` are 2.8% (inactive) and 0.4%.
As for `COc1ccc(C(=O)N(Cc2ccccc2)c2ccc(C)cc2)cc1S(=O)(=O)N1CCOCC1`, the differentiation response was 1.9% (inactive) and the double positive cells is 0.95%.
In the same order, the values of `COc1ccc(S(=O)(=O)N2CCC(C(=O)N3CCc4ccccc4C3)CC2)cc1OC` are 1% (inactive) and 1%.
In the same order, the values of `O=C(NCCN=C1NS(=O)(=O)c2ccccc21)c1ccc(S(=O)(=O)N2CCOCC2)cc1` are 1.35% (inactive) and 1.3%.
With `COCCCn1c(=O)/c(=C/c2ccccc2OC(C)C)s/c1=C(\C#N)C(=O)Nc1ccc(C(=O)O)cc1`, the differentiation response is 3.5% (inactive) and the double positive cells turned out to be 1.7%.
Turning to `Cc1nn(-c2ncccn2)c2c1C(=O)CC(C)(C)C2Br` (stereo not given), the differentiation response is 1% (inactive) and the double positive cells stood at 0.85%.
Turning to `CCOC(=O)c1c(-c2cccc(C)c2)csc1NC(=O)c1c(-c2ccccc2)noc1C`, the differentiation response is 0.75% (inactive) and the double positive cells was determined as 0.25%.
For `CCOC(=O)c1c(-c2ccccc2)oc2ccc(OCC(=O)NN)cc12`, the differentiation response was 2.65% (inactive) and the double positive cells is 0.85%.
Regarding `Cc1cc(C)c(-c2csc(NC(=O)CCCc3nc4ccccc4c(=O)[nH]3)n2)c(C)c1`, the differentiation response is 3.35% (inactive) and the double positive cells was determined as 0%.
In the same order, the values of `COc1ccc(-c2nnc(SCC(=O)c3cccs3)o2)c(OC)c1` are 4.75% (inactive) and 1.2%.
Regarding `Cc1ccc(OS(=O)Nc2cccc3nccnc23)cc1` (stereo not given), the differentiation response is 1.6% (inactive) and the double positive cells was 0.85%.
As to `COc1ccccc1N1CCN(C(=O)c2cc(-c3ccc(Br)cc3)on2)CC1`, the differentiation response is 1.9% (inactive) and the double positive cells worked out at 1.65%.
`O=C(NC(=O)c1ccccc1)Nc1ccccc1O`: the differentiation response is 5.8% (inactive) and the double positive cells was determined as 0.95%.
Turning to `CC(=O)Nc1ccc(S(=O)(=O)Nc2ccc(N3CCOCC3)c(F)c2)cc1`, the differentiation response is 1.45% (inactive) and the double positive cells came out at 1%.
Take `CC(C)CC(COCc1ccc(Cl)cc1)N1CCN(C(=O)c2ccc(C(F)(F)F)cc2)CCC1=O` (stereo not given): the differentiation response was 2.15% (inactive) and the double positive cells was determined as 1.95%.
Take `CCOC(=O)C1=C(CN2CCc3ccccc32)NC(=O)NC1c1cccc([N+](=O)[O-])c1` (stereo not given): the differentiation response was 12.3% (active) and the double positive cells is 8.95%.
Turning to `Cn1c2ccccc2c2cc(/C=C(\NC(=O)c3ccccc3)C(=O)NCC(=O)O)ccc21`, the differentiation response was 3.05% (inactive) and the double positive cells turned out to be 2.15%.
On to `O=C(Cn1cc(-c2nnnn2-c2ccc(Cl)cc2)c(=O)c2ccccc21)c1ccccc1`, for which the differentiation response is 3.55% (inactive) and the double positive cells turned out to be 2.6%.
